The list is not random: actives were taken first. Their share in the collection is about 8.1%.
Gal4-VP16 FLuc = Gal4-VP16 reporter inhibition counter-screen; 3.5% of 310,000 active; Drosophila S2 Gal4-VP16 UAS-luciferase, luminescence, 20 h; Potency, µM (highest dose often 53.6 µM), most hits filed as inhibitors;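 further: Gal4-VP16 expression switched on by copper sulfate through the metallothionein promoter; nearly all actives have a fitted effect of over 50% in size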
Epigenetic reg = regulators of epigenetic silencing causing reporter derepression in mouse cells | 0.2% of 280,000 active | Potency, µM (doses to about 53.9 µM), actives largely listed as activators | murine LDR cells, GFP reporter derepression, 30 h; further: nearly all actives have a fitted effect of over 60% in size
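Murine LDR cells carrying a silenced, genomically integrated CMV-driven GFP reporter were exposed to compound for 30 hours at 37 C. After PBS washes, GFP-positive cells (20–120 um objects) were counted by laser-scanning microplate cytometry.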
PINK1 modulator = modulators of PINK1 expression | Potency, µM (top dose mostly 76.6 µM), most hits filed as activators | PINK1 immunofluorescence, high-content cytometry, 24 h | 0.2% of 410,000 active; active means well fitted activation curve with a large enough effect; inconclusive means small, poorly fitted or top-dose-only effect; cell line not stated here; further: nearly all actives have a fitted effect of over 65% in size
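PINK1 protein level read as immunofluorescence by microplate cytometer in a fixed, stained stable cell line after 24 h exposure to five compound concentrations, with CCCP as control.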
RORgamma inh = ROR gamma (mouse) transcription inhibition; 5.4% of 310,000 active; P51450; Drosophila S2 Gal4-RORgamma UAS-luciferase reporter, 20 h; Potency, µM (doses to about 53.6 µM), usual class: inhibitors; further: nearly all actives have a fitted effect of over 60% in size
Target sequence (P51450 whole entry, looked up, the tested form may be a part): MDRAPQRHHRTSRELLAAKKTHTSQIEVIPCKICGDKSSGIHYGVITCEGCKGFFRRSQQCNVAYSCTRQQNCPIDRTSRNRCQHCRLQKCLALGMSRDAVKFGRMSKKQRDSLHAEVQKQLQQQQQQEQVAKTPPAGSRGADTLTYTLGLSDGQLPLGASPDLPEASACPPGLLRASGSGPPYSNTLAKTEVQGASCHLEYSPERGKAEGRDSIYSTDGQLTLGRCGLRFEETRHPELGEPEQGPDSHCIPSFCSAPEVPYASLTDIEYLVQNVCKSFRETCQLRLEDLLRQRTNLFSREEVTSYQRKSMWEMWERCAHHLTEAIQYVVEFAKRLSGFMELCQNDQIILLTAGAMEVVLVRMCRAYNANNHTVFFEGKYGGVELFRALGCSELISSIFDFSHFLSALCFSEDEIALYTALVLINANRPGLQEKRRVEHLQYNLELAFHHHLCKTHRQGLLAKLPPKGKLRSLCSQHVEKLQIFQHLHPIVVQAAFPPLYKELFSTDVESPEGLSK
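Drosophila Schneider cells stably carrying a metallothionein-driven Gal4 DBD–ROR gamma fusion and a UAS-Photinus luciferase reporter were exposed to compound for 1 hr, then induced with copper sulfate (700 uM final) for 20 hr at ambient temperature before luminescence reading.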
Sfp PPTase inh = inhibitors of Bacillus subtilis Sfp phosphopantetheinyl transferase; Biochemical Sfp PPTase activity, qHTS; AID 1490; Potency, µM, most hits filed as inhibitors; 3.5% of 310,000 active;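 further: the enzyme is Sfp with the accession as filed and its product quenches rhodamine fluorescence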
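Sfp 15 nM + cpd, 15 min RT; start w/ rhodamine-CoA 5 uM, BHQ-2-YbbR 12.5 uM (final); 50 mM Hepes pH 7.6, 10 mM MgCl2, 0.01% NP-40, 0.01% BSA; read 525/598 nm at 0 and 30 min.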
ClpP mod = qHTS Assay for Activators of ClpP | ATP-dependent Clp protease proteolytic subunit (Bacillus subtilis (strain 168)), P80244 | purified B. subtilis ClpP, FRET peptide cleavage, 20 min | Potency, µM (highest dose often 57.5 µM) | 1.9% of 340,000 active; active means well fitted falling curve with a large enough effect; inconclusive means small, poorly fitted or top-dose-only effect; inactive means no such curve, though single readings can be large or run the other way; further: the source files actives as falling curves though it sought activators and does not explain the sign; nearly all actives have a fitted effect of over 65% in size
Target sequence (P80244 whole entry, looked up): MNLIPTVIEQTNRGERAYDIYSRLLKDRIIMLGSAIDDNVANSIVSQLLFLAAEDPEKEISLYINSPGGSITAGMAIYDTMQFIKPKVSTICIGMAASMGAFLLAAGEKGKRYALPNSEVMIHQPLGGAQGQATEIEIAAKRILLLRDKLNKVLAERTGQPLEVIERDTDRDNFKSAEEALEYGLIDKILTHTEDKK
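Buffer: 100 mM Tris/HCl pH8, 100 mM KCl, 0.05% low protease BSA, 2.5% glycerol, 0.01% Tween-20. ClpP 10 microg/mL final; 20 min RT; delta FRET normalized to ADEP and DMSO controls.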
Numbers stand for hits; . = inactive; ? = inconclusive; / = no result given; ! = not active in a repeat; [ ] = dose if it differs, or a comment. Unless noted, the call rests on the fitted dose curve; in most records, active means well fitted curve in the direction sought with a large enough effect; inconclusive means small, poorly fitted or top-dose-only effect, or another doubt; inactive means no such curve, though single readings can be large; an effect the other way counts as inactive or inconclusive.

SMILES | Gal4-VP16 FLuc | Epigenetic reg | PINK1 modulator | RORgamma inh | Sfp PPTase inh | ClpP mod
Nc1ccc2oc(=O)ccc2c1I | . | / | / | . | . | /
O=C(CC(Sc1ccc(Br)cc1)C(=O)O)c1ccc(F)cc1 (centres undefined) | ? | / | . | ? | 44.7µM | .
Cc1cc(C)c(S(=O)(=O)/N=C2\C=C(Nc3ccc(C(=O)O)cc3)C(=O)c3ccccc32)c(C)c1 | 10µM | / | . | ? | 50µM | /
N#Cc1nc(-c2ccc(F)cc2)oc1NCc1ccco1 | . | . | . | . | . | .
CCOc1ccc(-c2c(C(=O)N/N=C/c3sccc3C)nnn2-c2nonc2N)cc1 | 8.9µM | / | . | 3.2µM | . | .
Cn1cccc1C(=O)NCCc1ccccc1 | 12.6µM | / | . | 10µM | . | /
COc1ccc(-n2cc(CN(C)CCO)c(-c3cccc(F)c3)n2)cc1 | . | . | . | . | . | .
NC(=O)N/N=C/c1ccc(-c2ccc([N+](=O)[O-])cc2)o1 | . | . | . | . | ? | .
COc1ccc(CCn2c(=S)[nH]c(=O)c3[nH]cnc32)cc1OC | / | / | . | / | / | .
Cc1ccc2oc(C(=O)Nc3nnc(CC(C)C)s3)c(C)c2c1 | . | / | . | 7.1µM | . | .
CCn1c(-c2ccccc2F)nc2cc(NC(C)=O)cc(C(=O)N3CCC[C@H]3C(=O)OC)c21 | / | / | . | / | / | /
COc1ccc(NC(=O)c2cc(=O)c3ccccc3o2)cc1Cl | . | / | . | .[1.91 µM] | . | .
Cc1ccc(NC(=O)CCC(=O)N2Cc3ccccc3Oc3ncccc32)c(C)c1 | / | . | . | / | / | .
O=C(N/N=C/c1ccc(O)c(O)c1)c1cccc(S(=O)(=O)N2CCCCC2)c1 | . | . | . | . | . | .
Cc1ccccc1OCC(=O)N/N=C/c1cccc2cccnc12 | 14µM | / | . | 11µM | . | .
c1ccc2c(CCc3c[nH]c4ccccc34)ccnc2c1 | / | / | . | / | / | .
CC(=O)c1c(C)[nH]c(-c2ccccc2)c1C | ? | . | . | . | . | .
Cc1cccc(OCC(=O)Nc2ccccc2N2CCCCC2)c1C | / | / | ? | / | / | .
CCN(C(=O)CC(C)C)c1nnc(Cn2nnc3ccccc32)s1 | ? | . | . | . | . | /
CC(C)(C)C(=O)NC(=S)Nc1ccc(C(F)(F)F)cc1 | ? | . | . | 4.47µM | . | .
COc1ccc(-n2c3c(cc(C(=O)NCC(=O)c4ccccc4)c2=O)C(=O)CC(C)(C)C3)cc1 | . | / | . | . | . | .
COc1ccccc1NC(=S)NC(=O)Cc1ccccc1 | / | / | . | / | / | /
CC(=O)N1c2ccccc2NC2=C(C(=O)CCC2)C1c1ccco1 (centres undefined) | . | . | . | . | 25µM | /
CCOC(=O)c1ccc(-c2ccc(CO)o2)cc1 | ? | . | . | 11µM | . | 0.71µM
Cc1cc2c(c(=O)n1Cc1ccco1)C(c1cccnc1)C(C#N)=C(N)O2 (centres undefined) | . | . | . | . | . | .
SMILES | Gal4-VP16 FLuc | Epigenetic reg | PINK1 modulator | RORgamma inh | Sfp PPTase inh | ClpP mod
Cc1ccc(NC(=S)/C(=C(\[O-])c2ccc(Cl)s2)[n+]2cccc(CO)c2)cc1C | . | . | . | ? | 25µM | .
COc1cccc(C2Nc3ccccc3-c3nnc(SCc4ccccc4)nc3O2)c1OC (centres undefined) | / | . | . | / | / | .
CCOc1nc(-c2ccc(Cl)cc2Cl)ccc1C#N | .[0.365 µM] | . | . | ? | . | .
c1ccc2nc3[nH]cnc3nc2c1 | . | . | ? | . | . | 22µM
O=C1C(=O)N(CCN2CCOCC2)C(c2ccccn2)/C1=C(/O)c1ccccc1 (centres undefined) | . | . | . | . | 56.2µM | .
N/C(=N\NC(=O)c1cccc(F)c1)c1cc2ccccc2oc1=O | 3.5µM | . | . | 1µM | . | .
O=C(Nc1nnc(-c2ccc3c(c2)CCCC3)o1)c1ccc(Cl)cc1Cl | 1.6µM | . | . | 1.6µM | . | .
COC(=O)c1sc2ccccc2c1NC(=O)c1ccc(S(=O)(=O)N2CCCC(C)C2)cc1 (centres undefined) | . | . | . | . | . | .
CCOC(=O)C1=C(CC)OC(N)=C(C#N)C1c1ccc(OC)cc1OC (centres undefined) | . | . | . | ? | . | .
CC(C)c1ccc(S(=O)(=O)N2CCN(C(=S)NCc3ccco3)CC2)cc1 | . | . | . | . | ? | .
CCN(CC)C(=O)CSC1=C(C#N)C(c2ccco2)C(C(=O)OCCOC)=C(C)N1 (centres undefined) | ? | ? | . | . | 56µM | .
O=c1c(O)c(-c2ccc(O)c(O)c2)oc2cc(O)ccc12 | . | . | . | . | 40µM! | .
O=c1cc(CSc2ccc(Cl)cc2)nc(-c2ccccc2)[nH]1 | . | . | . | . | . | /
CC(=O)C1=C(C)NC(SCC(=O)c2ccc(-c3ccccc3)cc2)=C(C#N)C1c1cccnc1 (centres undefined) | . | ? | / | . | 22µM | /
CC(=O)Nc1cccc(NC(=O)c2cccc(Cl)c2)c1 | / | / | . | / | / | .
CCN(CC(=O)NC(C)C)Cc1nc2c(Br)cc(Br)cc2c(=O)[nH]1 | 7.1µM | . | . | 2.2µM | . | .
CCOC(=O)C1=C(CN2CCN(c3ccccc3)CC2)NC(=O)NC1c1ccc(C)cc1 (centres undefined) | / | . | . | / | / | .
Cc1ccc(C(C)C)c(OCc2nn(CC(=O)c3ccc(Cl)cc3)c3[n+]2CCCCC3)c1 | ? | ? | . | ? | 32µM | /
O=C(Nc1cccc(C(F)(F)F)c1)Nc1ccc(N2CCCC2)c(S(=O)(=O)Nc2ccccc2Cl)c1 | 11.2µM | . | ? | ? | . | .
CN1CCN(C(=S)Nc2cccc(S(=O)(=O)N(C)C)c2)CC1 | .[10 µM] | . | . | . | . | /
COc1cc(OC)c(OC)cc1CN1CCCC(c2[nH]ncc2-c2cccc(C(F)(F)F)c2)C1 (centres undefined) | / | / | . | / | / | /
O=NN(CCc1ccncc1)c1ccc(OCc2ccccc2)cc1 | 6.3µM | . | . | 7.1µM | ? | /
O=C(CCc1ccccc1)Nc1cc2c3c(c1)CCC(=O)N3CCC2 | / | / | . | / | / | .
CCn1c2ccccc2c2nnc(SCc3ccc(C(=O)OC)o3)nc21 | 12.6µM | . | . | ? | 31.6µM | .
FC(F)(F)c1cccc(NC(=S)N2CCCCCC2)c1 | . | . | . | . | . | .
CN(CCOc1ccccc1)CC(=O)Nc1ccc(Cl)cc1[N+](=O)[O-] | . | . | . | . | 50µM | .
CCOC(=O)N1CCN(C(=O)NC23CC4CC(CC(C4)C2)C3)CC1 | . | . | . | . | . | .

Assay outcomes: PubChem, National Center for Advancing Translational Sciences (NCATS)
